Among the test systems are DU-145 prostate; K-562 leukemia; MALME-3M melanoma; MDA-MB-231 breast; RXF 393 renal; SF-268 CNS; SF-295 CNS; SF-539 CNS; M14 melanoma; UACC-257 melanoma.
Assay in all cases: NCI-60 one-dose screen, 48 h (100 = growth as untreated, 0 = no growth, -100 = all killed)
What all share (conditions): 10 µM unless noted

SMILES strings stand for the structures. Compounds without any hit were thinned out: in the full panel of roughly 83,000, 20% have a hit.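 Plates (96-well) were seeded with cells, treated with compound at one concentration, and incubated for 48 hours before percent growth was determined.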 A number with no mark means an inactive call. Active and inactive are the calls of the source. The calls were made as follows: active = growth percent below 10; inactive = the rest.

In the case of `COc1cc(-c2nc3nc4sc(C)c(C)c4c(=O)n3[nH]2)cc(OC)c1OC`, the growth in the test on DU-145 prostate was 99.7%; in the test with K-562 leukemia, 47%; in the test with MALME-3M melanoma, 59.6%; in the test on MDA-MB-231 breast, 91.2%; in the test with RXF 393 renal it was 78.9%; in the test with SF-268 CNS, 95.9%. Besides, the growth with SF-295 CNS is 60.5%; in the test on SF-539 CNS it was 83.4%; with M14 melanoma, 78.2%.

Take `Cc1[nH]c(=O)[nH]c(=O)c1CCSSCCc1c(C)[nH]c(=O)[nH]c1=O`: the growth with DU-145 prostate was 113%; in the test on K-562 leukemia it was 95.8%; with MALME-3M melanoma, 115%; in the test on MDA-MB-231 breast it was 119%; in the test with RXF 393 renal it was 111%; in the test with SF-268 CNS, 113%. Moreover, the growth in the test on SF-295 CNS was 98.4%; in the test with SF-539 CNS, 110%; with M14 melanoma, 95.1%.

Consider `O=C(c1ccc(Cl)cc1)c1ccc(Cl)cc1`, for which the growth in the test on DU-145 prostate was 108%; in the test on K-562 leukemia, 98.2%; in the test with MALME-3M melanoma it was 129%; with MDA-MB-231 breast it was 124%; with RXF 393 renal, 103%; with SF-268 CNS, 104%. The figures for the growth in the test with SF-295 CNS, with SF-539 CNS and in the test on M14 melanoma were 102%, 107% and 114%, respectively.

`CCCCCCCCCCCCCCCCCC1=NC(C)(CO)CO1` (stereo not drawn): the growth was 102% with DU-145 prostate; 80.7% with K-562 leukemia; 91.5% in the test on MALME-3M melanoma; 88.8% with MDA-MB-231 breast; 102% in the test with RXF 393 renal; 98.6% in the test on SF-268 CNS. The results for the growth in the test with SF-295 CNS, in the test on SF-539 CNS and with M14 melanoma were 88.5%, 97.7% and 95.8%, respectively.

On to `COc1cccc(CCN2C(=O)CCC3=C2CCC3=O)c1`, for which the growth in the test with DU-145 prostate is 114%; in the test on K-562 leukemia, 106%; with MALME-3M melanoma, 100%; with MDA-MB-231 breast, 78.2%; in the test with RXF 393 renal, 112%; with SF-268 CNS, 119%. The results for the growth in the test with SF-295 CNS, with SF-539 CNS and in the test on M14 melanoma were 97.6%, 97.8% and 83.8%, respectively.

`COc1c(Br)cc(C(c2cc(Br)c(OC)c(Br)c2)c2ccccc2C(=O)O)cc1Br`: the growth in the test on DU-145 prostate was 111%; in the test with K-562 leukemia it was 89.6%; in the test on MALME-3M melanoma, 91.3%; with MDA-MB-231 breast it was 102%; in the test on RXF 393 renal, 107%; with SF-268 CNS, 98.8%. For the same molecule, the growth was 96% with SF-295 CNS, 92.2% in the test with SF-539 CNS and 95.4% with M14 melanoma.

As for `COc1ccc(CC(=O)Nc2nn3c(-c4cc(C(F)(F)F)cc(C(F)(F)F)c4)nnc3s2)cc1`, the growth in the test on DU-145 prostate was 86%; in the test on K-562 leukemia, 62.4%; in the test on MALME-3M melanoma, 80.9%; in the test on MDA-MB-231 breast it was 88%; with SF-268 CNS, 85.8%; with SF-295 CNS, 66.1%. In addition, the growth was 65.7% with SF-539 CNS, 58.2% with UACC-257 melanoma and 97% in the test with M14 melanoma.

Turning to `COc1cc(-c2nnc(-c3nc(-c4cc(OC)c(OC)c(OC)c4)n4ccccc34)o2)ccc1N`, the growth with DU-145 prostate is 85.4%; with K-562 leukemia, 64.7%; with MALME-3M melanoma, 86.5%; in the test with MDA-MB-231 breast it was 84.4%; in the test with RXF 393 renal, 84.4%; with SF-268 CNS, 83.6%. Also, the growth was 98.8% in the test with SF-539 CNS, 93.2% in the test with UACC-257 melanoma and 80.3% in the test on M14 melanoma.

`CNc1nc(NC2CCCC2)nc(Sc2ccc(OC)cc2)n1`: the growth was 26.5% [100 µM] with DU-145 prostate; 9.58% [100 µM] (active) in the test with K-562 leukemia; -11.9% [100 µM] (active) with MALME-3M melanoma; -30.9% [100 µM] (active) with MDA-MB-231 breast; 32% [100 µM] with RXF 393 renal; 25.7% [100 µM] in the test on SF-268 CNS. The growth with SF-539 CNS is 49.2% [100 µM]; in the test on UACC-257 melanoma it was 31.4% [100 µM]; in the test on M14 melanoma, 16.7% [100 µM].

With `CCCCCc1c(C)[nH]c(/C=C2\N=C(c3ccc[nH]3)C=C2OCc2ccccc2)c1C`, the growth in the test on DU-145 prostate was -100% [100 µM] (active); in the test on K-562 leukemia, -26.2% [100 µM] (active); in the test with MALME-3M melanoma, -86.9% [100 µM] (active); with MDA-MB-231 breast, -86.4% [100 µM] (active); in the test with RXF 393 renal it was -48.8% [100 µM] (active); in the test with SF-268 CNS, -70.9% [100 µM] (active). Besides, the growth in the test on SF-539 CNS was -69.8% [100 µM] (active); with UACC-257 melanoma, -87.7% [100 µM] (active); with M14 melanoma, -81.4% [100 µM] (active).

Turning to `CCCCCc1c(C)[nH]c(/C=C2\N=C(c3ccc[nH]3)C=C2Oc2ccccc2)c1C`, the growth is -68.1% [100 µM] (active) in the test with DU-145 prostate; -43.8% [100 µM] (active) with K-562 leukemia; -44.7% [100 µM] (active) with MALME-3M melanoma; -94.1% [100 µM] (active) with MDA-MB-231 breast; -57.2% [100 µM] (active) in the test on RXF 393 renal; -60.8% [100 µM] (active) in the test on SF-268 CNS. Besides, the results for the growth in the test on SF-295 CNS, in the test with UACC-257 melanoma and with M14 melanoma were -57.7% [100 µM] (active), -66.9% [100 µM] (active) and -96.7% [100 µM] (active), respectively.

Take `COc1ccc([N+](=O)[O-])c(S(=O)(=O)c2ccc(Cl)cc2)n1`: the growth in the test with DU-145 prostate is 93.2%; in the test on K-562 leukemia, 7.72% (active); with MALME-3M melanoma, 11.8%; in the test on MDA-MB-231 breast, 68.1%; in the test on SF-268 CNS, 92.4%; with SF-295 CNS, 95.3%. Moreover, the values for the growth in the test on SF-539 CNS, in the test on UACC-257 melanoma and in the test with M14 melanoma were 82.8%, 94.9% and 60.5%, respectively.

For the origin of these results see PubChem BioAssay (NCI).
